Screens from PubChem.
Rows were chosen to be rich in hits. Some 2.4% of all compounds tested hit in one or more screens of this group.
SENP7 block = blocks the human protease SENP7; recombinant SENP7, Z-RLRGG-aminoluciferin luminescence, 40 min; 330,000 compounds, 1.5% hits; inhibition, % at 5 µM; AID 434973;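 active = inhibition above about 50% at the single test dose, limit read from the data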
Platelet DG rel = modulates dense granule release in human platelets. inhibition, %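 (compounds screened at 7.5 µM in platelet-rich plasma)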. AID 1663. 300,000 compounds, 0.22% hits. human platelet-rich plasma, SFLLRN dense granule ATP release, luminescence;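 active = mean replicate score, as percent of positive control, at or above 50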
SENP8 block-1 = inhibitors of human SENP8 protease; Q96LD8; recombinant SENP8, Nedd8 substrate fluorescence; inhibition, % at 20 µM; 360,000 compounds, 0.64% hits; AID 602440; in the data active = inhibition mostly above about 40%, no sharp cut-off; inactive = mostly below about 27%
SENP8 block-2 = inhibitors of human SENP8 protease. purified SENP8, Z-RLRGG-aminoluciferin cleavage, luminescence. 330,000 compounds, 1.2% hits. Q96LD8. inhibition, % at 10 µM; in the data active = inhibition above about 50%
SENP6 inh = blocks the human protease SENP6 | Q9GZR1 | Recombinant SENP6 catalytic domain, aminoluciferin luminescence | inhibition, % at 10 µM | 330,000 compounds, 1.8% hits | AID 2599;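 active = inhibition above about 50% at the single tested dose, limit read from the data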
Target sequence (Q9GZR1 628-1112 limits assumed): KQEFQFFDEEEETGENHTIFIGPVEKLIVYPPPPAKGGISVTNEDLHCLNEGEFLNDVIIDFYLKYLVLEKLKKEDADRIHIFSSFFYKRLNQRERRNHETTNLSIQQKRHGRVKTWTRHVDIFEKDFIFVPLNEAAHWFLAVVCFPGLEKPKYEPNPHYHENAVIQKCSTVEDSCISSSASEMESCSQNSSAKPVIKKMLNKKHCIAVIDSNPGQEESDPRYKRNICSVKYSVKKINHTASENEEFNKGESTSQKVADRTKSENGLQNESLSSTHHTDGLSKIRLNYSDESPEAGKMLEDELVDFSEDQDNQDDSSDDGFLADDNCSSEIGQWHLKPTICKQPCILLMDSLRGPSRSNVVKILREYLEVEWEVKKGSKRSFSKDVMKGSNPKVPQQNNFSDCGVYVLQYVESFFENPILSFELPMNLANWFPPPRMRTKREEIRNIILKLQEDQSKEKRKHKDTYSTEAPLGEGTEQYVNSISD
SENP8 conf = confirmation of human SENP8 protease inhibitors; 6,200 compounds, 40% hits; inhibition, % at 12.5 µM; shares compounds with SENP7 block; Recombinant SENP8, Z-RLRGG-aminoluciferin luminescence, 60 min; AID 488912;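 active = mean inhibition across replicates above about 50%, limit read from the data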
SENP6 confirm = human SENP6 inhibition, confirmed. recombinant SENP6, Z-RLRGG-aminoluciferin luminescence. 6,200 compounds, 58% hits. shares compounds with SENP7 block. inhibition, % at 12.5 µM
SENP7 confirm = confirmation of human SENP7 protease inhibitors. shares compounds with SENP7 block. recombinant SENP7, Z-RLRGG-aminoluciferin luminescence, 40 min. inhibition, % at 12.5 µM. 6,200 compounds, 69% hits. AID 488917
Casp3 SENP sel = selectivity test for SENP inhibitors: human caspase-3 inhibition | shares compounds with SENP7 block | purified caspase-3, Z-DEVD-aminoluciferin luminescence, 60 min | inhibition, % at 12.5 µM | 6,200 compounds, 60% hits;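 active = mean inhibition above about 50%, limit read from the data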
SENP luc ctr = interferes with luciferase luminescence in SENP counter-screen; Pre-incubated SENP8/Z-RLRGG-aminoluciferin, luciferase luminescence interference; inhibition, % at 12.5 µM; 6,200 compounds, 39% hits; shares compounds with SENP7 block; AID 488919;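 active = mean inhibition above about 50% when retested at one dose, limit read from the data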
Of the large screens only hits and unclear results are named; the others gave an inactive call (follow-up assays come after a bar, where shown).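 Rule for the calls, unless noted: active = mean inhibition above about 50% in the one-dose retest (limit read from the data); inactive = the rest.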

Cc1oncc1C(=O)N1CCCC(CO)(Cc2ccc(F)cc2F)C1 (centres undefined)	none
c1ccc(-c2nc(-c3nccc4ccccc34)oc2-c2ccccc2)cc1	SENP7 block 85, SENP8 block-2 64, SENP6 inh 86 | SENP8 conf inactive | SENP6 confirm inactive | SENP7 confirm 61 | Casp3 SENP sel 76 | SENP luc ctr 65
CCOc1ccc(-n2cc(-c3ccc(OC)c(OC)c3)[nH]c2=S)cc1	SENP8 block-2 52.8, SENP6 inh 73.2 | SENP8 conf inactive | SENP6 confirm inactive | SENP7 confirm inactive | Casp3 SENP sel inactive | SENP luc ctr inactive
NS(=O)(=O)c1cccc(NC(=O)COC(=O)Cn2cc(C(F)(F)F)ccc2=O)c1	none (no result: Platelet DG rel)
CCOC(=O)c1cccc(NC(=O)CSc2nnc(-c3ccncc3)n2CCCOC)c1	SENP7 block 99 | SENP8 conf inactive | SENP6 confirm inactive | SENP7 confirm inactive | Casp3 SENP sel inactive | SENP luc ctr inactive
O=Cc1cc2ccccc2nc1SCCCF	none
CCC1(C)N=C(c2ccc3c(c2)OCO3)CC(c2ccccc2O)N1 (centres undefined)	SENP8 block-2 78, SENP6 inh 91 | SENP8 conf 82 | SENP6 confirm inactive | SENP7 confirm inactive | Casp3 SENP sel inactive | SENP luc ctr 63
CCCN(CC(=O)Nc1ccccc1OC)C(=O)CCC(=O)c1ccc(OCC)cc1	none (no result: Platelet DG rel)
Cc1ccc(C(=O)NC2CCc3ccccc3C2=O)cc1 (centres undefined)	none
O=C(O)c1ccccc1/C=N/NC(=O)C1CCCCC1	none
Cc1cc2ncc(-c3cccs3)nc2cc1C	SENP7 block 97.9, SENP8 block-2 95.9, SENP6 inh 93.7 | SENP8 conf 65.9 | SENP6 confirm 77.0 | SENP7 confirm 67.0 | Casp3 SENP sel 85.8 | SENP luc ctr inactive
CCOC(=O)C1CCN(c2ccc(-c3cccs3)nn2)CC1	SENP7 block 95.3, SENP8 block-2 91.0, SENP6 inh 95.6 | SENP8 conf 93.7 | SENP6 confirm 93.6 | SENP7 confirm 100.0 | Casp3 SENP sel 96.2 | SENP luc ctr 90.0
COc1ccc(C(=O)O/N=C(\N)c2ccccn2)cc1	SENP7 block 100.7, SENP8 block-2 96.1, SENP6 inh 96.8 | SENP8 conf 99.2 | SENP6 confirm 100.5 | SENP7 confirm 103.7 | Casp3 SENP sel 99.3 | SENP luc ctr 97.0
CN(C)S(=O)(=O)Oc1ccc(C(=O)Nc2cccc(C(F)(F)F)c2)cc1	none
NC(=O)c1ccc(-c2ncc(-c3ccccc3)o2)cc1	SENP7 block 52.1 | SENP8 conf inactive | SENP6 confirm 52.0 | SENP7 confirm 59.4 | Casp3 SENP sel inactive | SENP luc ctr inactive
NC1(C#Cc2ccc3c(=O)c4ccccc4sc3c2)CCCCC1	none (no result: Platelet DG rel)
COc1ccc(C(=O)c2ccc(-c3ccc(OC)cc3)nc2)cc1	none
NS(=O)(=O)c1cnccc1NCCc1ccccc1	none
CCOC(=O)N1CCN(C(C(=O)NC2CCCC2)c2ccco2)CC1 (centres undefined)	none (no result: SENP7 block, Platelet DG rel, SENP8 block-2, SENP6 inh)
O=C(O)CCCC(=O)Nc1ccc(OCc2nc3ccccc3s2)cc1	none
COC(=O)c1ccccc1-c1ccc(/C=C2\C(=O)N(c3ccccc3)N=C2c2ccccc2)o1	SENP6 inh 53 | SENP8 conf inactive | SENP6 confirm inactive | SENP7 confirm inactive | Casp3 SENP sel inactive | SENP luc ctr inactive
CCc1ccc(-c2ccc(C(=O)O)cc2)nc1	SENP7 block 65.3 | SENP8 conf 76.1 | SENP6 confirm 74.0 | SENP7 confirm 93.7 | Casp3 SENP sel 90.7 | SENP luc ctr 75.2
CCCC1(c2ccccc2)NC(=O)N(CC(=O)NCC2COc3ccccc3O2)C1=O (centres undefined)	none (no result: Platelet DG rel)
Cc1ccc(Cn2ccnc2C(=O)Nc2ccccc2)cc1	SENP7 block 73, SENP8 block-2 51, SENP6 inh 79 | SENP8 conf inactive | SENP6 confirm inactive | SENP7 confirm inactive | Casp3 SENP sel inactive | SENP luc ctr inactive
COc1cc2cc(NC(C)=O)cc(NCc3ccccc3)c2cc1OC	SENP8 block-2 70.3, SENP6 inh 75.2 | SENP8 conf inactive | SENP6 confirm inactive | SENP7 confirm inactive | Casp3 SENP sel inactive | SENP luc ctr inactive
O=C(O)c1ccc(N/N=C2/CCCc3ccccc32)cc1	SENP6 inh 71 | SENP8 conf 71 | SENP6 confirm 68 | SENP7 confirm 84 | Casp3 SENP sel 73 | SENP luc ctr 58
O=C1Nc2ccccc2C1=Nc1cccc([N+](=O)[O-])c1	none
CCCNc1nc2nc3ccccn3c(=O)c2cc1C(=O)NCCN1CCOCC1	none
Clc1ccccc1/C=C/c1nc(-c2cccnc2)no1	SENP7 block 77, SENP8 block-2 69, SENP6 inh 88 | SENP8 conf 56 | SENP6 confirm 68 | SENP7 confirm 89 | Casp3 SENP sel 56 | SENP luc ctr inactive
CCOC(=O)N/N=C\c1ccc(OC(=O)c2ccc3c(c2)OCO3)cc1	SENP7 block 72.0, SENP8 block-2 57.8, SENP6 inh 66.3 | SENP8 conf inactive | SENP6 confirm inactive | SENP7 confirm inactive | Casp3 SENP sel inactive | SENP luc ctr inactive
CCOC(=O)C1=C(COC(=O)c2ccc([N+](=O)[O-])s2)NC(=O)NC1C (centres undefined)	SENP8 block-2 76, SENP6 inh 75 (no result: Platelet DG rel) | SENP8 conf 82 | SENP6 confirm 87 | SENP7 confirm 52 | Casp3 SENP sel inactive | SENP luc ctr inactive
Cc1occc1C(=O)/C(C#N)=C/c1ccc(O)c(Br)c1	SENP7 block 93, SENP8 block-2 97, SENP6 inh 98 | SENP8 conf 98 | SENP6 confirm 100 | SENP7 confirm 103 | Casp3 SENP sel 97 | SENP luc ctr 97
CC12CCC(=O)N1C(C(=O)NCc1ccc(Cl)cc1Cl)CS2 (centres undefined)	none
Cc1ccc2c(c1)Cc1nc3ccccc3nc1-2	SENP7 block 99.8, SENP8 block-2 96.4, SENP6 inh 98.0 | SENP8 conf inactive | SENP6 confirm 98.9 | SENP7 confirm 103.2 | Casp3 SENP sel 97.6 | SENP luc ctr 68.2
COc1ccc(S(=O)(=O)Nc2cc(SCC(=O)O)c(O)c3ccccc23)cc1	SENP8 block-2 50.8, SENP6 inh 75.6 | SENP8 conf inactive | SENP6 confirm 59.4 | SENP7 confirm inactive | Casp3 SENP sel inactive | SENP luc ctr inactive
Cc1ccc(C(=O)Nc2ccc3ccccc3n2)cc1	SENP7 block 86, SENP8 block-2 80, SENP6 inh 86 | SENP8 conf 88 | SENP6 confirm 88 | SENP7 confirm 97 | Casp3 SENP sel 82 | SENP luc ctr 77
